Data reported in PubChem BioAssay (NCI).
About 83,000 compounds went through this panel and 20% of them were active in at least one assay; those are over-represented in the sample as a whole.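 In brief: 96-well plates, 48 h treatment, single concentration, percent growth endpoint.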 A number with no mark means an inactive call. Activity calls are given as the source filed them. How the source made its calls: active means growth percent below 10; inactive means the rest.

Key:
Assay in all cases: NCI-60 one-dose screen, 48 h (100 = growth as untreated, 0 = no growth, -100 = all killed)
Details in all cases: 10 µM unless noted
SR leukemia = tested on: SR leukemia
RPMI-8226 leukemia = tested on: RPMI-8226 leukemia
OVCAR-5 ovarian = tested on: OVCAR-5 ovarian
OVCAR-4 ovarian = tested on: OVCAR-4 ovarian
SK-OV-3 ovarian = tested on: SK-OV-3 ovarian
IGROV1 ovarian = tested on: IGROV1 ovarian
NCI/ADR-RES ovarian = tested on: NCI/ADR-RES ovarian
OVCAR-3 ovarian = tested on: OVCAR-3 ovarian
HS 578T breast = tested on: HS 578T breast
OVCAR-8 ovarian = tested on: OVCAR-8 ovarian

SMILES	growth (SR leukemia)	growth (RPMI-8226 leukemia)	growth (OVCAR-5 ovarian)	growth (OVCAR-4 ovarian)	growth (SK-OV-3 ovarian)	growth (IGROV1 ovarian)	growth (NCI/ADR-RES ovarian)	growth (OVCAR-3 ovarian)	growth (HS 578T breast)	growth (OVCAR-8 ovarian)
COc1cc(C2C=C(C)N=C3SC=CN32)cc(OC)c1OC (stereo not drawn)	106%	113%	109%	108%	112%	111%	110%			
COc1cccc2cc(-c3cc4ccccc4[nH]3)c(=NC(=O)c3ccc(Cl)cc3)oc12	62.7%	76.1%	85.9%	66.8%		53.7%	53%	67%	70.8%	
COC(=O)c1ccc2nc(-c3cc4ccccc4n3C)n(CCCCOc3cc4c(cc3OC)C(=O)N3CCC[C@H]3C=N4)c2c1		-32.9% (active)	-1.18% (active)	-24% (active)	30.1%	-68.2% (active)	29.5%	-40.2% (active)	-62.5% (active)	16.5%
CN1CCN(c2ccc3cc(-c4nc5ccccc5[nH]4)c(=O)oc3c2)CC1		64.5%	102%	70.3%	101%	79.9%	86.9%	97.2%	96.1%	94.7%
CCOC(=O)c1cc(/C(=N\O)c2cc(OC)c(OC)c(OC)c2)n2cc(C)cc(C)c12		17.6%	64.3%	20.7%	37.8%	57.5%	22.6%	-8.99% (active)	11.4%	41.8%
N=C(N)c1ccc(-c2ccc(-c3ccc(Cl)cc3)o2)nc1		-62.4% (active)	-83.8% (active)	-73.6% (active)	-96.7% (active)	-60.6% (active)	-69.7% (active)	-98.3% (active)	-57.2% (active)	-43.4% (active)
Clc1cccc(Cl)c1Cn1c(-c2cncs2)nc2ccccc21		56.7%	94%	82.1%	96.3%	82.6%	73%	90.5%	97%	87%
CC(C)C[C@H](NC(=O)[C@H](Cc1ccccc1)n1ccc(N2CCCCC2)cc1=O)B(O)O		-10.5% (active)	39.3%	39.3%	53.9%	46.2%	90.3%	-29.3% (active)	22%	31.8%
COc1ccc2c(c1)C(C)Cc1c(N(C)C)ncnc1N2C (stereo not drawn)		30.8%	73.2%	62.4%	30%	54.4%	36.2%	10.3%	13.3%	40.8%
Nc1c(C(=O)Nc2cccc(C(F)(F)F)c2)sc2nc3c(cc12)CCCCCC3	21.1%		12.8%		2.08% (active)	14.6%	12%	0.0711% (active)	29.5%	-37.4% (active)
CCN(Cc1ccc(CN(CC)C(=O)C(Br)Br)cc1)C(=O)C(Br)Br		14.2%	71.1%	32.1%	79.8%	46.4%	39.7%	8.57% (active)	38.1%	20.4%
Cc1ccc(Nc2ncnc3c2sc2ncccc23)cc1		105%	101%	109%	101%	105%	98.8%	109%	102%	98.1%
CCOC(=O)[C@H](CSSc1ncnc2cc[nH]c12)NC(=O)[C@@H](C)c1ccc2cc(OC)ccc2c1	18.9%		27.3%		8.34% (active)	41.3%	18.6%	25.4%	59%	20.7%
Cc1ccc2c(c1)ncn2-c1ncnc2c1CC(C)c1ccccc1N2C (stereo not drawn)		-9.63% (active)	54.8%	46.5%	29.6%	16.3%	17.1%	9.32% (active)	20.2%	8.64% (active)
CCCCNC(=O)NS(=O)(=O)c1ccc(N2N=C(c3ccc(C)cc3C)CC2c2ccc(OC)cc2)cc1 (stereo not drawn)		40.3%	89.6%	68.4%	101%	98.9%	45%	75.2%	87.3%	62.9%
CC1Cc2c(N(C)C)ncnc2N(C)c2ccc(O)cc21 (stereo not drawn)		82.9%	99.4%	84.6%	86%	93.6%	84.2%	88.8%	76.2%	103%
O=C1Nc2cc(Cl)ccc2Oc2cc(Oc3ccccc3)ccc21	20.7%			71.5%	47.4%	63.3%	18.9%	27.6%	43.3%	88%
CCCCCCC[C@@H](O)CC(=O)N[C@H](CCCCN)C(=O)N[C@H](Cc1c[nH]c2ccccc12)C(=O)NC(CCCCN)C(=O)N[C@H](CC(C)C)C(=O)N[C@H](Cc1ccccc1)C(=O)N[C@H](CCCCN)C(=O)N[C@H](CCCCN)C(=O)N[C@H](CC(C)C)C(=O)N1CCCC1C(=O)N[C@H](CCCCN)C(=O)N[C@H](Cc1ccccc1)C(=O)N[C@H](CC(C)C)C(=O)N[C@H](Cc1c[nH]cn1)C(=O)N[C@H](CC(C)C)C(=O)N[C@H](C)C(=O)N[C@H](CCCCN)C(=O)N[C@H](CCCCN)C(=O)N[C@H](Cc1ccccc1)C(=O)O (stereo partly drawn)	-13.1% (active)		-63% (active)		-62.8% (active)	-29.4% (active)	-23.6% (active)	-41.3% (active)	-42.4% (active)	-11.1% (active)
CCC(=O)Nc1ccccc1C#C/C=C\C#Cc1ccccc1SC		20.1%	69.1%	74.6%	78.1%	-49.3% (active)	49.9%	65%	-34.3% (active)	144%
Nc1c(C(=O)Nc2cccc(C(F)(F)F)c2)sc2nc3c(cc12)CCCCC3	33.3%		35.5%		-21.4% (active)	-17.4% (active)	17.1%	3.45% (active)	16.6%	21.3%
COc1cc(NC(=O)CCl)ccc(=O)c1		85.4%	93.2%	75%	73.9%	58.1%	92%	61.1%	72.2%	87.6%
COc1cc(/C=C2\C=C(c3ccc(F)cc3)N(Cc3ccccc3)C2=O)cc(OC)c1OC		50.7%	89.6%	51%	99.3%	84.4%	62.1%	70.3%	87.1%	48.8%
NC(C(=O)O)C(O)c1ccc(OCc2ccccc2)c(OCc2ccccc2)c1 (stereo not drawn)	92.3%			107%	103%		93.3%	106%	93.4%	99.6%
O=C(c1ccncc1)N1N=C(c2ccc(Cl)cc2)CC1c1c[nH]c2ccccc12 (stereo not drawn)	57.5%		105%		84.2%	79.3%	97%	95.5%	101%	
O=C(Cc1n[nH]c(=O)c2ccccc12)OCc1c(Cl)cccc1Cl		63.7%	95.7%	105%	113%	29.4%	82.4%	84.5%	103%	102%
Cc1cc2c(C(C)C)c(O)c(O)c(C=NCCCCC(=O)O)c2c(O)c1-c1c(C)cc2c(C(C)C)c(O)c(O)c(C=NCCCCC(=O)O)c2c1O		28.8%	70.9%	44.2%	63.9%	41.7%	74.2%	45.4%	30.9%	46.1%
CSc1ccccc1C#C/C=C\C#Cc1ccccc1N1CCCCC1=O		64.3%	96.7%	102%	109%	-29.6% (active)	102%	97.6%	-20.4% (active)	103%
CCO/C=N/NC(=O)c1ccncc1		108%	103%	109%	109%	108%	111%	106%	105%	108%
Cc1cc(-c2ccccc2)c(C)n1Cc1ccc(Cl)cc1		44.1%	64.5%	61.6%	62.2%	50.4%	14%	27.3%	50.6%	47.2%
NCCSC(c1ccccc1)(c1ccccc1)c1ccccc1		-24.7% (active)	13.1%	33.6%	27.6%	22.2%	-21.9% (active)	2.29% (active)	16.8%	25%
